Assay outcomes (PubChem BioAssay)
zVAD death inh: blocks zVAD induced death of L929 cells. L929 zVAD necroptosis rescue, ATP luminescence, 24 h; with zVAD 60 µM. viability rescue, % at 10 µM. 220,000 tested, 0.38% active. AID 1377;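 active = activation, scaled between plate controls, above about 75%, limit read from the data; inactive = activation under that limit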
ROMK primary: modulates human ROMK potassium channel activity; Tet-inducible ROMK, thallium flux fluorescence; actives lie on both sides; B-score at 10 µM; 130,000 tested, 2% active; AID 1918;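 active = signal ratio slope over the read window, or its plate-corrected B-score, at least 3 SD from the plate mean, either direction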;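 also: B-score of the F/F0 ratio slope over 7 to 12 s after thallium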
Target sequence (P48048 whole entry, looked up): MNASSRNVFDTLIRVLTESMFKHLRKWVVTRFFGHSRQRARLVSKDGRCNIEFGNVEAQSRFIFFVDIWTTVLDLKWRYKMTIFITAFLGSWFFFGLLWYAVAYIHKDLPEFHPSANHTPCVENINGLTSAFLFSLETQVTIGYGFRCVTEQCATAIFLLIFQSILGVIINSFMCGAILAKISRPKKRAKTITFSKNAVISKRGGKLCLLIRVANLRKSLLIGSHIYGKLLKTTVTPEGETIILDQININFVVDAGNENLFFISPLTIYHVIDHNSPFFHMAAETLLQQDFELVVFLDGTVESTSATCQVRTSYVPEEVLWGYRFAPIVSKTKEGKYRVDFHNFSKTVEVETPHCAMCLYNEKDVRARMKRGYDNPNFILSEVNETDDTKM
Efa HMGR inh: inhibitors of class II HMG-CoA reductase from Enterococcus faecalis; purified E. faecalis HMGR, NADPH absorbance 340 nm kinetic; inhibition, % at 10 µM; 190,000 tested, 0.41% active;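 active = inhibition above a set limit, the median over all tested compounds plus 3 SD, cut at about 9.5% in these data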;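 also: enzyme runs in reverse so mevalonate oxidation gives rising NADPH absorbance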
14-3-3 Bad inh: disrupts binding of bovine 14-3-3 zeta to phospho-Bad peptide; P63103; TR-FRET 14-3-3zeta/Dy647-pBad peptide displacement, 1 h; inhibition, % at 21.7 µM; 220,000 tested, 0.71% active; AID 781;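 active = inhibition above about 70%, limit read from the data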
Target sequence (P63103 whole entry, looked up): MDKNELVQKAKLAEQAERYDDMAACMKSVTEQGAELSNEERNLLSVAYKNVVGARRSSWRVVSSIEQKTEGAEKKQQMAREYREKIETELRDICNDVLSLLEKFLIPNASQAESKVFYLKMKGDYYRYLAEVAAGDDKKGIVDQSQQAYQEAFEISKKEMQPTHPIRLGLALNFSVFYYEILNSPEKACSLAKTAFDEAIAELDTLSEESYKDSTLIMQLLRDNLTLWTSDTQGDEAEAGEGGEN
Calpain2 inh: blocks pig calpain II enzyme activity; purified calpain II, fluorogenic peptide substrate, 30 min; inhibition, % at 16 µM; 220,000 tested, 0.37% active; AID 1236;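 active = inhibition above about 50%, limit read from the data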
TNF death inh: blocks TNF-alpha induced death of Jurkat FADD-/- cells. AID 463075. Jurkat FADD-/- TNF necroptosis rescue, ATP luminescence, 24 h; 0 = TNF only, 100 = no-TNF cells. 220,000 tested, 0.068% active. activation (protection from cell death), % at 10 µM;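 active = activation, meaning protection from cell death, of at least 50% relative to plate controls; inactive = activation below 50%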;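 also: necroptosis triggered by 40 ng/mL TNF-alpha added together with compound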
Hits are given with their value; n = inactive; x = not tested or not shown; [ ] = another dose, or the depositor's remark. A selection: hits, their analogues and other compounds. The true share with any hit is near 3%.

SMILES	zVAD death inh	ROMK primary	Efa HMGR inh	14-3-3 Bad inh	Calpain2 inh	TNF death inh
O=C1NC(=O)/C(=C\c2ccc(O)cc2O)S1	n	n	n	87	n	n
CC1(C)C(N(O)C(=O)Nc2ccc(Cl)cc2)N(c2ccc(Cl)cc2)C(=O)N1CC(=O)NN (centres undefined)	n	n	n	n	n	n
CC(=O)c1ccc(NC(=S)N2CC(C)CC(C)C2)cc1 (centres undefined)	n	x	n	n	n	n
CCc1ccc(NC(=O)CSc2nc(NS(=O)(=O)c3ccccc3)cc(=O)[nH]2)cc1	n	n	10	n	n	n
CN(C)CC(C)(C)CNC(=O)CC1C(=O)NCCN1Cc1ccc(-c2ccccc2)cc1 (centres undefined)	n	n	n	n	n	n
CC(C)CNC(=O)Cn1c(=O)c2c(ncn2CC(C)C)n(Cc2ccccc2)c1=O	n	n	n	90	n	n
CSc1nnc2c3cc(C)ccc3n(Cc3ccccc3)c2n1	n	x	n	88[fluorescence artefact?]	n	n
CCNC(=S)N(CCc1c(C)[nH]c2ccc(Cl)cc12)Cc1ccco1	n	n	n	n	59	n
O=C(CCCN1C(=O)c2ccccc2C1=O)N1CCC(c2ccccc2)C1 (centres undefined)	n	n	n	n	51	n
CC1C2=C(CCCC2=O)N(c2cccc3ccccc23)C2=C1C(=O)CCC2	n	n	x	x	x	n
O=C1C(c2ccccc2)SC(=Nc2ccccc2)N1S(=O)(=O)c1ccccc1 (centres undefined)	n	n	n	n	54	n
Cc1c(NS(=O)(=O)c2ccc3c(c2)Cc2ccccc2-3)c(=O)n(-c2ccccc2)n1C	n	n	14	n	n	n
Cc1ccc(CNc2oc(C)nc2C#N)cc1	n	x	n	89	n	n
Cc1ccc(NC(=O)N2CCCC2C(=O)Nc2ccc(-n3cnnn3)c(C)c2)cc1 (centres undefined)	n	x	9.7	n	n	n
Cc1ccc2nc(-c3cccnc3)cc(C(=O)Nc3ccc(F)cc3C)c2c1	n	n	n	n	n	n
CC1(C)Nc2ccccc2N(CCC(=O)N2CCOCC2)C1=O	n	x	n	n	n	n
Clc1ccccc1CSc1nnc(-c2ccncc2)o1	n	x	n	n	n	n
COc1ccc(C)cc1S(=O)(=O)N(C)CC(=O)N1CCC(C(N)=O)CC1	n	n	n	n	n	n
Cc1nc(-c2cccnc2)sc1C(=O)N/N=C/c1ccccc1Cl	n	n	x	87	n	n
CC(O)CNCCNCc1c(OCc2ccccc2)ccc2ccccc12 (centres undefined)	n	x	n	77	n	n
CCOc1cc(CNc2ccc(O)cc2)cc(Br)c1OCc1ccccc1F	n	x	n	n	73	n
COCCNC(=O)C(c1ccccc1)N(C(=O)Cn1nnc2ccccc21)c1cccnc1 (centres undefined)	n	x	n	n	n	n
CCOC1=NS(=O)(=O)c2ccccc21	n	x	n	n	n	n
O=C(c1ccco1)N1CCN(c2ncnc3scc(-c4cccs4)c23)CC1	n	x	n	n	n	n
COc1cc(CCC(=O)Nc2ccc(Cl)c(C(F)(F)F)c2)cc(OC)c1OC	n	n	n	75.4[fluorescence artefact?]	n	n
SMILES	zVAD death inh	ROMK primary	Efa HMGR inh	14-3-3 Bad inh	Calpain2 inh	TNF death inh
CCOC(=O)/C(=N/Nc1ccccc1)Sc1nnc(CCc2ccccc2)n1-c1ccccc1	n	n	n	n	n	n
Cc1ccc(NC(=O)C2c3ccccc3Oc3ccccc32)c(C)c1	n	x	n	n	n	n
N#CC1=C(S)N(c2ccc(F)cc2)C2(CCCCC2)NC1=O	n	n	n	n	n	n
COc1ccc(C2N=C(N)N=C(N)N2c2ccccc2OC)cc1OC (centres undefined)	n	x	n	n	n	n
CCOC(=O)c1cc(-c2ccc(C)cc2)n(CCC(=O)NC(C)CC)c1C (centres undefined)	n	n	n	n	n	n
Cc1cc(C)c2nc(N3CCC(C(=O)NCCCN4CC(C)CC(C)C4)CC3)sc2c1 (centres undefined)	n	-2.5	n	n	n	n
Cc1cc(Nc2ccc3c(c2)OCCO3)c2cccc(C)c2n1	n	n	n	n	n	n
Cc1c(NS(=O)(=O)c2ccc3c(c2)n(C)c(=O)n3C)c(=O)n(-c2ccccc2)n1C	n	n	n	n	n	n
CCN1CCN(c2cc(-c3ccccc3)nc3cc(-c4cccc(F)c4)nn23)CC1	n	n	9.6	n	n	n
Cc1cc(NC(=O)CCCC(=O)N(CC(=O)NC2CCCCC2)c2ccccc2)no1	n	n	n	n	n	n
CC1CC(C)CN(C(=O)Cn2cc(C=O)c3ccccc32)C1 (centres undefined)	n	n	n	83	n	n
COc1ccc(OC)c(S(=O)(=O)NCc2ccccc2)c1	n	x	n	n	n	n
Cc1cc(C(=O)N/N=C/c2ccncc2)c(C)o1	n	n	x	n	n	n
CN(CC(=O)Nc1cccc(F)c1)CC(=O)Nc1cccc(S(N)(=O)=O)c1	n	x	x	n	n	n
N#Cc1c2ccc(O)cc2n2ccccc12	n	-4.7	n	n	n	n
O=C(NCc1c(Cl)cccc1Cl)c1ccc2nnsc2c1	n	x	x	n	n	58
Cc1ccc(Nc2nc(N)nc(CSC(=S)N3CCOCC3)n2)c(C)c1	n	n	n	n	n	n
Clc1ccc(Cc2ccc(SCc3ccccc3)nn2)c(Cl)c1	n	x	n	72	n	n
O=C(CC1SCCNC1=O)Nc1ccc(F)c(Cl)c1 (centres undefined)	n	n	15.7	n	n	n
Cc1ccc(S(=O)(=O)N(C)C)cc1NC(=O)CSc1nnnn1-c1ccc(O)cc1	n	x	x	n	n	n
N#Cc1cc(-c2ccccc2)nn1-c1ccccc1	n	x	n	80[fluorescence artefact?]	n	n
C=CCNC(=S)N/N=C/c1ccc(C(C)(C)C)cc1	n	n	n	n	64	n
COc1ccc(C2CC(c3c(-c4ccccc4)c4cc(Cl)ccc4[nH]c3=O)=NN2S(C)(=O)=O)cc1 (centres undefined)	n	n	n	n	n	n
C=CCNc1nc(-c2ccc(OC)cc2OC)cs1	n	x	n	76	n	n
Cc1ccc(Cl)cc1N1CCN(C(=O)Cn2ccc3ccccc3c2=O)CC1	n	-3.6	n	n	n	n
SMILES	zVAD death inh	ROMK primary	Efa HMGR inh	14-3-3 Bad inh	Calpain2 inh	TNF death inh
CCOC(=O)c1[nH]c(C(=O)O)c(CCC(=O)OC)c1C	n	x	n	n	n	n
COc1ccccc1CNC(=O)CN(C)CC(=O)Nc1cccc(F)c1	n	x	n	n	n	n
Cc1ccc(-c2nnc(N(C)C(=O)C3CCCO3)s2)cn1 (centres undefined)	n	n	n	75	n	n
O=C(N/N=C/c1ccncc1)c1cc([N+](=O)[O-])cc([N+](=O)[O-])c1O	n	x	n	89.4	n	n
Cc1cccc2nc(-c3ccccc3)nc(N[C@@H](CO)c3ccccc3)c12	n	n	n	76.0[fluorescence artefact?]	n	n
CCN(CC)CCCNC1=C(Cl)C(=O)c2ccccc2C1=O	n	n	n	n	51	n
CS(=O)(=O)N1CCCC(C(=O)Nc2ccc(F)cc2F)C1 (centres undefined)	n	x	n	n	n	n
COc1ccc(NC(=O)CC2C(=O)N(Cc3ccccc3)C(=S)N2CCN2CCOCC2)cc1 (centres undefined)	n	n	11.0	n	n	n
